A short description of experiment [1]: stimulators of insulin release from INS-1E, primary screen, cell-based, 5 mM glucose, NPC library (AID 1117329;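 active = compound raises insulin release from rat beta cells at 5 mM glucose, no numeric limit stated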). Particulars: rat INS-1E insulin secretion, at 10 µM, stronger effect = higher value.
The nature of experiment [2]: growth inhibition of GSK3B-pretreated HCT116 cells – cell-based, CellTiter-Glo, 0.2 to 20 µM (AID 1117336;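 active = compounds lowering colon cancer cell viability after pretreatment blocking the GSK3B kinase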). Particulars: HCT116 viability after GSK3B inhibitor, at 20 µM, stronger effect = higher value. For orientation: ATP-based viability assays read luminescence as a measure of living cells.
A short description of experiment [3]: inhibition of endothelial tube formation, primary screen, imaging, VEGF stimulated, CD31 staining, tube area, NPC library (AID 1117340;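 active = compound that reduces growth-factor-driven endothelial tube area in a mixed cell culture, no cutoff stated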). The note with it: VEGF-stimulated ADSC/ECFC co-culture, at 10 µM, stronger effect = higher value.
Experiment [4] is described as follows: glucagon-like peptide 1 release enhancers, primary assay, NCI-H716 cell line, NPC library (AID 1117341;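 active = compound raises GLP1 secretion from the human gut endocrine cells, with no numeric limit stated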). The note with it: NCI-H716 cells, at 10 µM, stronger effect = higher value.
Experiment [5] in a line: HCT116 colon cancer cell growth inhibition, primary screen, CellTiter-Glo luminescence, NPC library (AID 1117342;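 active = compounds that lower survival of HCT116 colon cancer cells in the luminescence readout, no numeric limit stated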). The note with it: at 20 µM (top of the series).
Experiment [6] in a line: CellTiter-Glo luminescent readout of SW480 viability loss, NPC library primary (AID 1117343;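 active = compounds that lower viability of the colon cancer cells in the luminescence readout, with no numeric limit stated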). The note with it: CellTiter-Glo luminescence; at 20 µM (top of the series).
The nature of experiment [7]: decreased DLD-1 cellular survival, CellTiter-Glo luminescent readout, NPC compound collection, primary HTS (AID 1117346;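 active = compounds that lower survival of DLD-1 colon cancer cells in the luminescence readout, no cutoff given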). Particulars: DLD-1 viability, CellTiter-Glo luminescence; at 20 µM (top of the series).
A short description of experiment [8]: modulation of C. elegans fzo-1 (AID 1259413).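 Also: fzo-1 mutant C. elegans worms in liquid wells.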 Particulars: C. elegans fzo-1 modulator screen, mean read-out; stronger effect = higher value.
Experiment [9] is described as follows: differential killing of epithelial or mesenchymal cells, primary screen, imaging, PC-3E GFP, TEM4-18 mCherry, co-culture (AID 1345086;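 active = compounds killing one labelled cell type while sparing the other, by normalised counts and ratio limits, not self-fluorescent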;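 as to all read-outs here: cells exposed to compound for 72 h before imaging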;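 as to red/green cell ratio (normalised): normalised mesenchymal count divided by normalised epithelial count so high means epithelial killing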). Particulars: imaging cell counts, at 1 µM; for red/green cell ratio (normalised): actives lie on both sides, counts scaled to control wells, 1 = unselective.
In experiment [10] the test system is Aerobactin synthetase IucA (Klebsiella pneumoniae). Kind of experiment: IucA aerobactin synthetase inhibitors, biochemical, Tocris library, absorbance (AID 1345561).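 Also: 100% = enzyme without compound and 0% = no enzyme.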 Particulars: purified IucA enzyme assay, absorbance (OD) read-out; stronger effect = lower value;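 tested at 8 µM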.
Experiment [11] is described as follows: growth inhibition of DIPG glioma cells, dose response, cell-based, SU-DIPG-XVII, MIPE5.0, CellTiter-Glo, qHTS (AID 1347060; cut-off not given, nearly all actives have AC50 up to about 26 µM). Particulars: SU-DIPG-XVII viability, CellTiter-Glo ATP luminescence.
Experiment [12] can be described thus: growth inhibition of DIPG glioma cells, dose response, cell-based, JHH-DIPG-1, MIPE4.0, CellTiter-Glo, qHTS (AID 1347062; cut-off not given, nearly all actives have AC50 up to about 27 µM). Particulars: JHH-DIPG-1 viability, CellTiter-Glo ATP luminescence.
Experiment [13] in a line: growth inhibition of DIPG glioma cells, dose response, cell-based, SU-DIPG-IV, MIPE4.0, CellTiter-Glo, qHTS (AID 1347063; cut-off not given, nearly all actives have AC50 up to about 30 µM;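 also: compound exposure lasted 48 hours before the viability readout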). Particulars: SU-DIPG-IV viability, CellTiter-Glo ATP luminescence.
Experiment [14] is described as follows: growth inhibition of DIPG glioma cells, dose response, cell-based, SU-DIPG-XIII, MIPE4.0, CellTiter-Glo, qHTS (AID 1347061; cut-off not given, nearly all actives have AC50 up to about 37 µM;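 also: cells exposed to compound for 48 hours before readout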). Particulars: SU-DIPG-XIII viability, CellTiter-Glo ATP luminescence.
Experiment [15] can be described thus: growth inhibition of DIPG glioma cells, dose response, cell-based, SU-DIPG-XIII, MIPE5.0, CellTiter-Glo, qHTS (AID 1347064; cut-off not given, nearly all actives have AC50 up to about 23 µM). Particulars: SU-DIPG-XIII viability, CellTiter-Glo ATP luminescence.
Setting [16] is: measured here: epithelial PC-3E GFP cell survival.
The mark [17] stands for this setting: measured here: mesenchymal TEM4-18 mCherry cell survival.

Results filed as inconclusive are left out. Active and inactive are the calls of the source. Unless noted, no rule for the calls is given here.

For the compound `CCN1CCN(c2cc3c(cc2F)c(=O)c(C(=O)O)cn3C2CC2)CC1`, the insulin secretion stimulation in experiment [1] was -0.15% (inactive). Also, in experiment [2], the viability decrease is 38% (inactive). For the same compound, the tube area decrease in experiment [3] was 8.4% (inactive). Moreover, the GLP1 secretion stimulation in experiment [4] was 0.4% (inactive). In addition, in experiment [5], the inhibition of viability was 36.2% (inactive). Further, the viability decrease (inhibition) in experiment [6] is 11.7% (inactive); in [7], -6.2% (inactive). In experiment [8], the mean signal was 280 (inactive). Besides, the red/green cell ratio (normalised) in experiment [9] was 1.09 (inactive). In addition, the normalised cell number worked out at 1.12 in experiment [9] (setting [16]) and 1.23 in experiment [9] (setting [17]).
In general, remaining activity refers to the signal under treatment as a percentage of the control signal. Take `O=C1CC2(CCCC2)CC(=O)N1CCCCN1CCN(c2ncccn2)CC1`: in experiment [1], the insulin secretion stimulation was -0.8% (inactive). Moreover, the viability decrease in experiment [2] is 20.1% (inactive). Besides, the tube area decrease in experiment [3] is -1.5% (inactive). Also, in [4], the GLP1 secretion stimulation was 1.7% (inactive). The inhibition of viability in experiment [5] was 39.4% (inactive). In addition, the viability decrease (inhibition) in experiment [6] was 20.4% (inactive); in [7], 1.7% (inactive). In addition, the mean signal in [8] was 228 (inactive). For the same compound, the red/green cell ratio (normalised) in experiment [9] is 1.04 (inactive). The normalised cell number in experiment [9] (setting [16]) turned out to be 1.05; in experiment [9] (setting [17]), 1.09. Also, the remaining activity in experiment [10] was 109% (inactive).
As for `CCOc1cc(CC(=O)N[C@@H](CC(C)C)c2ccccc2N2CCCCC2)ccc1C(=O)O`, the insulin secretion stimulation in experiment [1] is 43.9% (active). The viability decrease in experiment [2] was 70.5% (active). For the same compound, the tube area decrease in [3] was -11.3% (inactive). Besides, the GLP1 secretion stimulation in [4] is 0.5% (inactive). Further, in experiment [5], the inhibition of viability was 29.7% (inactive). The viability decrease (inhibition) was 68.3% (active) in experiment [6] and 33.3% (inactive) in experiment [7]. Further, the mean signal in experiment [8] was 247 (inactive). In addition, the red/green cell ratio (normalised) in experiment [9] was 0.96 (inactive). Further, the normalised cell number in experiment [9] (setting [16]) was found to be 1.2; in experiment [9] (setting [17]), 1.16. The remaining activity in experiment [10] was 120% (inactive). The compound was classed as inactive in experiment [11], in experiment [12] and in experiment [13].
Take `CC(C)NCC(O)COc1ccc(CCOCC2CC2)cc1` (stereo unspecified): in experiment [1], the insulin secretion stimulation is -1.4% (inactive). The viability decrease in experiment [2] was -6.1% (inactive). Besides, in [3], the tube area decrease is 26% (inactive). In experiment [4], the GLP1 secretion stimulation was 1.9% (inactive). Further, the inhibition of viability in experiment [5] was 14.2% (inactive). Also, the values for the viability decrease (inhibition) in [6] and in [7] were 10.9% (inactive) and 2.1% (inactive), respectively. For the same compound, in experiment [8], the mean signal was 281 (inactive). Also, the red/green cell ratio (normalised) in experiment [9] was 0.81 (inactive). For the same compound, the normalised cell number in experiment [9] (setting [16]) turned out to be 1.26; in experiment [9] (setting [17]), 1.02. Besides, in experiment [10], the remaining activity is 100% (inactive). Besides, the compound was called inactive in [11], in experiment [14], in experiment [12], in [13] and in experiment [15].
For `CC(Oc1c(Cl)cccc1Cl)C1=NCCN1` (stereo unspecified), the insulin secretion stimulation in [1] is 2.3% (inactive). For the same compound, in experiment [2], the viability decrease is -16.2% (inactive). Also, the tube area decrease in experiment [3] was -28.5% (inactive). In experiment [4], the GLP1 secretion stimulation is -2.9% (inactive). Besides, in experiment [5], the inhibition of viability is 31.3% (inactive). The viability decrease (inhibition) in [6] was 12.5% (inactive); in experiment [7] it was 61.6% (active). Besides, the mean signal in [8] was 295 (inactive). Moreover, the red/green cell ratio (normalised) in [9] was 1.37 (inactive). Also, the normalised cell number in experiment [9] (setting [16]) was found to be 0.85; in experiment [9] (setting [17]), 1.17.
As for `COCCCC/C(=N\OCCN)c1ccc(C(F)(F)F)cc1`, the insulin secretion stimulation in [1] is 1.6% (inactive). In experiment [2], the viability decrease is -112% (inactive). In addition, the tube area decrease in experiment [3] was -2.4% (inactive). Also, in experiment [4], the GLP1 secretion stimulation was -1.9% (inactive). Also, the inhibition of viability in experiment [5] is 37.3% (inactive). The viability decrease (inhibition) in experiment [6] was 15.4% (inactive); in experiment [7], 23.5% (inactive). Besides, in experiment [8], the mean signal is 245 (inactive). Moreover, in experiment [9], the red/green cell ratio (normalised) is 0.92 (inactive). Further, the normalised cell number came out at 1.1 in experiment [9] (setting [16]) and 1.01 in experiment [9] (setting [17]). In addition, the remaining activity in experiment [10] was 125% (inactive). Moreover, the compound was classed as inactive in experiment [12] and in experiment [13].
For `CC(=O)NS(=O)(=O)c1ccc(N)cc1`, in experiment [1], the insulin secretion stimulation was -1.9% (inactive). In addition, the viability decrease in experiment [2] was -5.2% (inactive). Also, in experiment [3], the tube area decrease was 14.5% (inactive). In addition, in experiment [4], the GLP1 secretion stimulation is -1.7% (inactive). Besides, the inhibition of viability in experiment [5] was 1.2% (inactive). Also, the viability decrease (inhibition) was -3.2% (inactive) in experiment [6] and -1.3% (inactive) in [7]. Besides, the mean signal in experiment [8] was 275 (inactive). The red/green cell ratio (normalised) in experiment [9] was 1.56 (inactive). The normalised cell number in [9] (setting [16]) came to 0.84; in [9] (setting [17]) it was 1.31.

These data come from PubChem BioAssay.
